Test results taken from PubChem BioAssay (NCI).
The panel holds about 83,000 compounds, 20% with a hit somewhere; the sample as a whole holds those more often.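 In brief: 96-well plates, 48 h treatment, single concentration, percent growth endpoint.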 A number with no mark means an inactive call. The source made the active and inactive calls.

Each molecule was assayed on HCC-2998 colon (assay: NCI-60 one-dose screen, 48 h (100 = growth as untreated, 0 = no growth, -100 = all killed)). Conditions: 10 µM unless noted.
Experimental: Growth inhibition of the HCC-2998 human tumor cell line is measured as a screen for anti-cancer activity. Cells are grown in 96 well plates and exposed to the test compound for 48 hours. Compounds are tested at a single concentration, which is 10^-5 M for most compounds. The reported endpoint is percent growth (GI% or GIPRCNT), where numbers from 0 - 100% represent growth inhibition, and numbers from -100% - 0 represent cell death. For example, a value of 40 represents 60% growth inhibition. A value of 0 means no net growth occurred over the course of the experiment. A value of -40 indicates 40% of cells at the beginning of the experiment died by the end of the experiment. A value of -100 means all cells are dead at the end of the experiment.
NCI-60 Human Tumor Cell Lines Screen was performed using the standard one-dose NCI protocol, which is described in more detail at https://dtp.cancer.gov/discovery_development/nci-60/default.htm.
Compounds with GIPRCNT values below 10 were considered active. Activity score was based on GIPRCNT using the following formula: […]
Score is 0 for GIPRCNT values of 100 or above, 50 for GIPRCNT values of 0, and 100 for GIPRCNT values of -100.
Molecule `CC[C@H](C)[C@H](NC(=O)C12CC(NC(C)=O)(C1)C2)C(=O)N(C)[C@H](C[C@@H](OC(C)=O)c1nc(C(=O)N[C@@H](Cc2ccccc2)C[C@H](C)C(=O)OC)cs1)C(C)C` has a growth of 24.8%. Molecule `COc1ccc2c(c1)c(-c1nc(-c3cn(C)c4ncccc34)cs1)cn2CCCCN1CCCCC1` has a growth of 95.3%. Molecule `CN1C(=O)C(=Cc2cn(CCCCCCn3c4ccccc4c(=O)c4ccccc43)c3ccccc23)C(=O)N(C)C1=O` has a growth of 99.4%. Molecule `COC(=O)[C@@H](C)C[C@H](Cc1ccc(F)cc1)NC(=O)c1csc([C@@H](C[C@H](C(C)C)N(C)C(=O)[C@@H](NC(=O)[C@H]2CCCCN2C)C(C)C)OC(C)=O)n1` has a growth of 21.8%. `CCCCN1CCCC[C@@H]1C(=O)N[C@H](C(=O)N(C)[C@H](CCc1nc(C(=O)N[C@@H](Cc2ccccc2)C[C@H](C)C(=O)OC)cs1)C(C)C)[C@@H](C)CC` showed a growth of 61.7%. Work on `COc1ccc(/C=C\c2cc(OC)c(OC)c(OC)c2)c(NS(=O)(=O)c2ccc(Cl)cc2)c1O` yielded a growth of 12.7%. Molecule `O=C1OCCC1Br` (stereo not given) has a growth of 102%. `CC1[C@H](C)OC(=O)CC(O)CC(O)CC(O)CCC(O)C(O)C[C@]2(O)CC(O)C(C(=O)O)C(CC(OC3O[C@H](C)[C@@H](O)[C@H](N)[C@@H]3O)/C=C/C=C/C=C/C=C/CC/C=C/C=C/[C@H](C)[C@H]1O)O2` (stereo not given in full) showed a growth of 103%. In the case of `CC(=O)O[C@H]1C(=O)[C@@]2(C)[C@H]([C@H](OC(=O)c3ccccc3)[C@]3(O)C[C@H](OC(=O)[C@H](OC(=O)OC[C@H]4COC(C)(C)O4)[C@@H](NC(=O)c4ccccc4)c4ccccc4)C(C)=C1C3(C)C)[C@]1(OC(C)=O)CO[C@@H]1C[C@@H]2O`, the growth is reported as 1.92% (active). Molecule `CCOc1ccccc1C(=O)OCC(Cl)(Cl)Cl` has a growth of 101%. With `O=C1OCC2=C1C(c1ccccc1)c1cc3c(cc1N2)OCO3` (stereo not given) the growth was 3.21% (active). In the case of `O=C(CC1(O)C(=O)N(Cc2ccccc2)c2ccc(F)cc21)c1ccc(C(=O)NCC2CCC3(CC2)OOC2(CCCCC2)OO3)cc1` (stereo not given), the growth is reported as 44.9%. Work on `CC(=O)[O][Hg][O]C(C)=O` yielded a growth of 120%. With `CCc1ccccc1[C@@H]1C[C@]2(C)CCO[C@@H]2OO1` the growth was 93.7%. In the case of `CCCCOc1ccc(C(N)Cc2ccccc2)cc1` (stereo not given), the growth is reported as 29.9%. For `COc1ccc(C2=CC(c3ccc(OC)c(OC)c3)c3c(c4ccccc4oc3=O)O2)cc1OC` (stereo not given), the growth was 31.4%. `CCOC(=O)[C@@H](C)C[C@H](Cc1ccccc1)NC(=O)c1csc([C@@H](C[C@H](C(C)C)N(C)C(=O)[C@H](CCC(C)C)NC(=O)[C@H]2CCCCN2C)OC(C)=O)n1` gave a growth of 10%. `COc1ccc(/C=C/c2cc(OC)c(OC)c(OC)c2)cc1NC(=O)/C=C/c1ccc(F)cc1` was tested, and the growth was 17.2%. With `C[C@]12CCc3sc(-c4cccc(F)c4)nc3C1=CC[C@@H]1[C@@H]2CC[C@]2(C)C(=O)CC[C@@H]12` the growth was 79.5%. In the case of `COC(=O)CC12CC(NC(=O)c3csc([C@@H](C[C@H](C(C)C)N(C)C(=O)[C@@H](NC(=O)[C@H]4CCCCN4C)C(C)C)OC(C)=O)n3)(C1)C2`, the growth is reported as 10.5%. For `COc1cc2c(cc1OCCCCn1c(-c3cccs3)nc3ccccc31)N=C[C@@H]1CCCN1C2=O`, the growth was 0.698% (active). `Clc1ccc2nnnn2n1` gave a growth of 107%. `CCCCCCCCCCCCCC[P+](CCCCCC)(CCCCCC)CCCCCC` was tested, and the growth was -24.4% (active). In the case of `CC12CCC=CC1CCC1C2CCC2(C)C(c3ccc(=O)oc3)CCC12O` (stereo not given), the growth is reported as -21.5% (active). `COC(=O)[C@@H](C)C[C@H](Cc1cn(C)c2ccccc12)NC(=O)c1csc([C@@H](C[C@H](C(C)C)N(C)C(=O)[C@@H](NC(=O)[C@H]2CCCCN2C)C(C)C)OC(C)=O)n1` gave a growth of 17.3%. With `Nc1nc([Se])c2ncn(C3OC(CO)C(O)C3O)c2n1` (stereo not given) the growth was 88.7%. For `O=C(c1ccccc1O)c1[nH]c(Cl)c(Cl)c1-n1c(C(=O)c2ccccc2O)cc(Cl)c1Cl`, the growth was 15.3%. Work on `COC(=O)[C@@H](C)C[C@H](Cc1ccc2ccccc2c1)NC(=O)c1csc([C@@H](C[C@H](C(C)C)N(C)C(=O)[C@@H](NC(=O)[C@H]2CCCCN2C)C(C)C)OC(C)=O)n1` yielded a growth of 52.8%. `CC(=O)Oc1ccccc1C(=O)NCCC[Se]C#N` was tested, and the growth was 97.9%. `Cn1cc(C=O)c2nccnc21` showed a growth of 109%. In the case of `CC(=O)O[C@H](C[C@H](C(C)C)N(C)C(=O)[C@@H](NC(=O)[C@H]1CCCN1C)C(C)C)c1nc(C(=O)N[C@@H](Cc2ccccc2)C[C@H](C)C(=O)O)c(C)s1`, the growth is reported as 21.9%. Molecule `CCCCCCCC[n+]1ccc2ccccc2c1` has a growth of 47.4%. Work on `N#CC1(c2ccccc2)CCN(Cc2ccccc2)CC1` yielded a growth of 113%. In the case of `CC(=O)[O][Hg][c]1c(N)c(C)cc(C)c1F`, the growth is reported as 93.7%. In the case of `C/C(=C\c1ccn(-c2ccc(N)c(F)c2)n1)[C@@H]1C[C@@H]2O[C@]2(C)CCC[C@H](C)[C@H](O)[C@@H](C)C(=O)C(C)(C)[C@@H](O)CC(=O)O1`, the growth is reported as 4.73% (active). With `COc1ccc(C2=N[C@@H](Cc3ccccc3)C(=O)Nc3ccsc32)cc1` the growth was 81.5%. Work on `Cc1ccc(Nc2nc3c(s2)C2=CC[C@@H]4[C@H](CC[C@]5(C)C(=O)CC[C@@H]45)[C@@]2(C)CC3)cc1` yielded a growth of 78.2%. Work on `COc1cc([C@@H]2c3cc4c(cc3[C@H](OC(C)=O)[C@H]3COC(=O)[C@H]23)OCO4)cc(OC)c1OC` yielded a growth of 15%. With `CC(C)(C)C(=O)OCOP(=O)(NCc1ccccc1)C1CCCN(O)C1=O` (stereo not given) the growth was 24.7%. `COc1cc2c(cc1OCCCCCn1c(-c3ccco3)nc3ccccc31)N=C[C@@H]1CCCN1C2=O` was tested, and the growth was -22.3% (active).
